From PubChem BioAssay
Rows were chosen to be rich in hits. Some 11% of all compounds tested hit in one or more screens of this group.
IMPase Li cell = qHTS Assay for Identifying the Cell-Membrane Permeable IMPase Inhibitors: Potentiation with Lithium; AID 1457, 2008; 210,000 compounds, 0.35% hits; CHO-M1 cells, IP1 TR-FRET (IP-One), carbachol + lithium; Potency, µM (titrated, usually from 59.4 µM), for the others: top-dose activity, negative = IMPase inhibition, hits mostly inhibitors; active = well fitted inhibition curve with a large enough effect; inconclusive = small, poorly fitted or top-dose-only effect; inactive = no such curve, though single readings can be large or run the other way;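 also: IP1 builds up when IMPase is blocked and the TR-FRET signal falls; potency is read from the fitted curve at half-maximal effect; plate controls were basal vehicle for no effect and high inhibitor control for full effect; nearly all actives have a fitted effect of over 50% in size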
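Test compounds were applied to CHO-M1 cells previously cultured for 16–30 h at 2000 per well. A small lithium amount accompanied them; after 30 min at 37C, IP1 was quantified by TR-FRET.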
HPGD block = qHTS Assay for Inhibitors of HPGD (15-Hydroxyprostaglandin Dehydrogenase) | 15-hydroxyprostaglandin dehydrogenase [NAD(+)] (Homo sapiens), P15428 | purified HPGD, NADH fluorescence kinetic, PGE2 substrate | Potency, µM, for the others: top-dose activity change, negative = inhibition, hits mostly inhibitors | 150,000 compounds, 4.3% hits | AID 894, 2007; also: potency is read from the fitted curve at half-maximal effect
Target sequence (P15428 whole entry, looked up): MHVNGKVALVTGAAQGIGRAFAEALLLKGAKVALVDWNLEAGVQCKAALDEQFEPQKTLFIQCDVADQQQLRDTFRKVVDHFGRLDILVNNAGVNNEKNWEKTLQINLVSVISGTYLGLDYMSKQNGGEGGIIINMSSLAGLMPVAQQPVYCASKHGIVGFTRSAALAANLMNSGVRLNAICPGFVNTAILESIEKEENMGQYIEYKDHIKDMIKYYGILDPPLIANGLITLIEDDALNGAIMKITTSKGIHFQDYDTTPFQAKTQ
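NADH formation kinetics: reaction with 30 uM PGE2 and 1 mM NAD+ (final), 20 nM enzyme, Tris-HCl pH 8 with Tween 20, after 15 min compound preincubation at room temperature. Fluorescence change, last versus first of five reads.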
IMPase inh = qHTS Assay for Identifying the Cell-Membrane Permeable IMPase Inhibitors; inhibition (IP1 accumulation), % at 46.1 µM; Inositol monophosphatase 1 (Rattus norvegicus), P97697; AID 901, 2007; 120,000 tested, under 10 active; CHO-M1 cells, IP1 accumulation, HTRF TR-FRET ratio; active = well fitted curve in the direction sought with a large enough effect in the signal ratio, not every such curve was filed as active; inconclusive = small, poorly fitted or top-dose-only effect, or a change in a side signal; inactive = no such curve, though single readings can be large or run the other way; the % refers to the signal ratio;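 also: cells stimulated with carbachol in lithium chloride buffer; plate controls were DMSO basal wells for no effect and reference inhibitor wells for full effect; higher means more IMPase inhibition seen as more IP1 and lower FRET ratio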
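CHO-M1 cells (CHO stably expressing M1 receptor), compound up to 46 uM final, stimulated with carbachol (50 uM as added) in buffer with 50mM LiCl, pH 7.4, 30 min at 37C. Cytosolic IP1 read by TR-FRET; AC50 from Hill fits.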
ALDH1A1 block = qHTS Assay for Inhibitors of Aldehyde Dehydrogenase 1 (ALDH1A1) | AID 1030, 2008 | Potency, µM (series often up to 75.3 µM), for inactives: top-dose activity, negative = inhibition, most hits filed as inhibitors | Aldehyde dehydrogenase 1A1 (Homo sapiens), P00352 | 220,000 compounds, 7.3% hits | Purified ALDH1A1, NADH fluorescence, propionaldehyde substrate;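 also: potency is read from the fitted curve at half-maximal effect; plate controls were no enzyme wells and a reference inhibitor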
Target sequence (P00352 whole entry, looked up): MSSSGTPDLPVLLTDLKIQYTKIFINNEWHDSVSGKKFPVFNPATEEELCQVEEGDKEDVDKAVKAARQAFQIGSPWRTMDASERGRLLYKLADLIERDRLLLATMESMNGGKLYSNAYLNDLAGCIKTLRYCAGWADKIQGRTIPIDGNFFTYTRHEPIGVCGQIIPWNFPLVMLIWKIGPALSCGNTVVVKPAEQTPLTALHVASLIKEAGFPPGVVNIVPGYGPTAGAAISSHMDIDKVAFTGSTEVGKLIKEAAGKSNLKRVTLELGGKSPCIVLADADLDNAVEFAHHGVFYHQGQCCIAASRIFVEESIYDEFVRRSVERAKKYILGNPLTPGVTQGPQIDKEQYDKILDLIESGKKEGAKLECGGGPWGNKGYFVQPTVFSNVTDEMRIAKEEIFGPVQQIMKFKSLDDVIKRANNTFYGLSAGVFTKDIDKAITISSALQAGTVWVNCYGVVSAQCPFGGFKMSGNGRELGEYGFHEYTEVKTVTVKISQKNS
PNC inhibitor = High Content Assay for Compounds that inhibit the Assembly of the Perinucleolar Compartment. PC3M PTB-GFP, PNC prevalence imaging, 16 h; stronger effect = lower value. AID 2417, 2010. 140,000 compounds, 3.1% hits. activity change (PNC), negative = inhibition, % at 10 µM;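 active = readout at or below -70, meaning at least 70% loss of cells showing the perinucleolar compartment, a nuclear body marking cancer cells; inconclusive = readout between -30 and a set limit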;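 also: plate controls were DMSO wells for no effect and camptothecin positive control wells for full effect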
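Compounds are pinned in duplicate onto adhered PC3M cells stably expressing GFP-tagged PTB and incubated 16 h at 37 C. Cells are then fixed, nuclei stained with Hoechst, and PNC-positive cells counted.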
* marks the source's active call; other numbers are inactive results; ? = inconclusive; · = no result shown; [ ] = another dose, or the depositor's remark. Unless noted, calls follow the shape of the dose curve; as a rule, active = well fitted inhibition curve with a large enough effect (not every such curve was filed as active); inconclusive = small, poorly fitted or top-dose-only effect, or another doubt; inactive = no such curve, though single readings can be large or run the other way. Unless noted, % is scaled to controls: 0 for no effect and ±100 for the full control effect.

SMILES | IMPase Li cell | HPGD block | IMPase inh | ALDH1A1 block | PNC inhibitor
Cc1ccc(NC(=O)c2cc(NC(=O)C3CC=CCC3C(=O)O)ccc2N2CCOCC2)cc1Cl (stereo not given) | 16%[38.3 µM] | -8% | 5 | 1.8µM* | 41
O=S(=O)(c1ccc(F)cc1)c1nc(-c2ccccc2F)oc1N1CCCCC1 | 29%[38.3 µM] | -6% | 7 | 5µM* | 33
CC(=O)N1CCc2c(sc3c2c(=O)n(-c2ccccc2)c(=O)n3Cc2ccccc2Cl)C1 | 6% | -8% | · | -14% | -114*
CNC(=O)Nc1cccc(C(F)(F)F)c1 | -7% | -10% | -2 | 1% | -100*
Cc1ccc(S(=O)(=O)Nc2cc3c(cc2N2CCOCC2)n(C)c(=O)n3C)c(C)c1 | · | · | -1 | · | ·
O=C1CCCC=C1[C@@H](O)CCOC(c1ccccc1)(c1ccccc1)c1ccccc1 | 1% | -10% | · | 7% | ·
COCCCNC(=O)c1ccc(N2CCOCC2)c(NS(=O)(=O)c2ccc(OC)cc2)c1 | 24%[38.3 µM] | -7% | 5 | ? | -13
CC1CCCCC1NC(=O)c1cncc(Br)c1 (stereo not given) | 0%[38.3 µM] | -2% | 6 | -6% | -81*
CCOc1cc(C2C(C#N)=C(N)SC(N)=C2C#N)ccc1OCCN1CCOCC1 | ? | 22µM* | -26 | 7.9µM* | ?
Cc1cc(C)c(NC(=O)CSc2nc3ccc(NC(=O)CSc4nnnn4-c4ccccc4)cc3s2)c(C)c1 | 1% | -18% | · | ? | 10
CCN(C(=O)c1cnc(N2CCN(c3ncccn3)CC2)c2ccccc12)c1cccc(Cl)c1 | 25%[38.3 µM] | ? | -3 | ? | 35
Cc1nnc(SCc2ccccc2F)n1NCc1cccs1 | 16%[38.3 µM] | 32µM* | 16 | -9% | ?
Cc1ccc(N=Nc2c(=O)[nH]n3c(=O)cc(C)[nH]c23)cc1 | 47%[38.3 µM] | 20µM* | 30 | ? | ?
C=CCN1CN(Cc2ccco2)CNC1=S | -5% | 2% | -2 | -1% | -1
COc1ccc(CNC(=O)c2ccc(N3CCOCC3)c([N+](=O)[O-])c2)cc1 | 1% | · | · | 3% | ·
O=C(Oc1ccc(Cl)cc1)c1ccc(N2CCOCC2)c([N+](=O)[O-])c1 | 8% | -18% | -15 | ? | ?
CC(C)(C)c1onc(OCP(=O)(O)O)c1C[C@@H](N)C(=O)O | · | · | 5 | · | ·
Cc1cc(S(=O)(=O)Nc2nc(CN3CCOCC3)nc3sc4c(c23)CCCC4)ccc1F | -19%[38.3 µM] | -8% | -3 | 14µM* | 53
Cc1ccc(NC(=O)CN2CCCN(S(=O)(=O)c3ccc(Br)s3)CC2)cc1 | 37%[38.3 µM] | -12% | 9 | 20µM* | 29
Cc1ccc2cc(C#N)c(SCC(=O)NCc3ccco3)nc2c1 | -13%[38.3 µM] | -16% | -22 | ? | -82*
CC(=O)N=c1sc2nc3ccccc3nc2n1N(C(C)=O)C(C)=O | 13µM* | ? | ? | ? | -4
N=C1c2ccccc2CN1c1ccc(N2CCOCC2)c(S(=O)(=O)Nc2ccc(Cl)cc2)c1 | · | · | · | 1.8µM* | ·
Cc1ccc(C(=O)[C@@H]2[C@H]3C4COC(O4)C(=O)[C@@H]3[C@H]3C=Cc4ccccc4N32)cc1 (stereo not given in full) | 7% | -18% | -5 | ? | ·
CCOC(=O)c1ccc(NC(=O)C2C3C=CC(C3)C2C(=O)O)cc1 (stereo not given) | -21%[38.3 µM] | -9% | -1 | ? | 7
O=C(COC(=O)Cn1cnc2ccccc2c1=O)Nc1ccccc1Sc1ccc(Cl)cc1 | 2% | -5% | 2 | -1% | -16
SMILES | IMPase Li cell | HPGD block | IMPase inh | ALDH1A1 block | PNC inhibitor
CCOC(=O)CSC1=C(C#N)C(c2ccccc2OCC)C(C#N)C(=O)N1 (stereo not given) | -41%[38.3 µM] | -9% | -5 | ? | 1
COCCCn1c(SCc2nnc(-c3ccc(OC)c(OC)c3)o2)nc2ccccc2c1=O | 15% | 20µM* | -2 | -15% | -100*
CCOc1ncccc1C(=O)Nc1ccccc1C(=O)NCc1ccc2c(c1)OCO2 | ? | -22% | ? | 167% | -26
COCc1cc(C)nc2sc(C(=O)N3CCCC3)c(N)c12 | 7%[38.3 µM] | 2.5µM* | 4 | ? | -117*
COc1ccc(S(=O)(=O)Nc2ccc3oc4c(c3c2)C(=O)CC(C)(C)C4)cc1 | · | · | -3 | · | ·
N#CCCN(CC#Cc1ccccc1)OCc1ccccc1 | · | · | · | -15%[13.5 µM] | ·
Cn1cccc1C(=O)N1CCC2(CC1)CCN(c1ccccn1)CC2 | 19% | -30% | · | ? | ·
O=C(O)c1cc(S(=O)(=O)Nc2cccc(Cl)c2)ccc1O | · | -18% | · | ? | ·
Cc1ccc(-n2cc[nH]c2=S)cc1C | -5% | 22µM* | · | ? | 35
O=C(/C=C/c1ccccc1)NCCC1=CCCCC1 | -2% | 28µM* | 1 | -1% | 58
COc1ccc2c(c1)-c1nc(/N=C/c3ccc(O)cc3)sc1CC2 | 1% | -26% | · | 4.5µM* | 35
CC(C)Cn1c2nc3ccccc3nc2c2c(=O)n(CCN3CCOCC3)cnc21 | 23%[38.3 µM] | ? | -4 | ? | 31
Cc1ccc(C2CC(c3cccs3)=NN2C(=O)CSC2=NN3CCCC(=O)N=C3S2)cc1 (stereo not given) | 31%[38.3 µM] | -27% | 10 | 28µM* | -21
COc1ccc(-c2noc(CN(C)S(=O)(=O)c3ccc(Cl)cc3)n2)cc1OC | 31%[38.3 µM] | -11% | 6 | 7% | -92*
C=CCn1c(SCC(=O)O)nc2sc(CC)cc2c1=O | 3% | · | · | ? | ·
CCOC(=O)C1(CCCc2ccccc2)CCN(C(=O)CCN2CCCCC2=O)CC1 | 26% | · | · | 4.5µM* | ·
S=C(NCc1ccco1)Nc1cc(Cl)c(Cl)cc1Cl | 1% | 3.2µM* | -5 | -11% | ?
O=C1C(=Cc2ccc(Br)o2)C(=O)c2ccccc21 | 38% | 32µM* | 14 | -4% | ?
CN(C)C(=O)c1nc2ccccc2s1 | 1% | -14% | · | -2% | -20
C=CCn1c(COc2ccc(OC)cc2)nnc1SCn1nnc2ccccc2c1=O | 16% | -11% | · | ? | 42
COc1ccc(S(=O)(=O)N2CCN(CC(=O)Nc3cccc(F)c3)CC2)cc1 | 3%[38.3 µM] | 0% | 7 | 4% | -16
O=C(c1ccc2c(c1)OCO2)C1CCCN(C(=O)c2cnn(Cc3ccccc3)c2)C1 (stereo not given) | 5% | · | · | 25µM* | ·
COc1ccc(N=C2S/C(=C\c3ccc(OCC(=O)O)cc3)C(=O)N2CCc2c[nH]c3ccccc23)cc1 | -11% | · | · | ? | ·
S=c1[nH]nc(Cc2cccs2)n1-c1ccccc1Cl | 2% | · | · | ? | ·
COc1c(C)c2c(c(O)c1CC=C(C)CCC(=O)OCCN1CCOCC1)C(=O)OC2 | 4% | ? | · | ? | ·
